Results from PubChem BioAssay (EPA / NIEHS).
Calls of active or inactive are those of the source. The calls were made as follows: active = hit-call score of the fitted dose curve at least 0.9, where 1 is the maximum; inactive = score below 0.9.

Tests used:
Settings in all cases: mRNA level, 48 h; actives raise or lower the signal
[1] = read-out: Glutamate-cysteine ligase regulatory (GCLM), GCLM (gene 2730); test: LTEA_HepaRG_GCLM: Life Technologies and Expression Analysis (LTEA) Assay for Glutamate-cysteine ligase regulatory (GCLM) using HepaRG (AID 2283500)
Procedure, shortened: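 HepaRG, 48 h dosing, 100 uM top, half-log x8, 0.5% DMSO vehicle. Readout: GCLM mRNA by TaqMan qRT-PCR, housekeeping-normalized (ACTB/GAPDH/POLR2A). Curves fit bidirectionally vs DMSO baseline.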

[2] = read-out: Glutathione S-transferase M3 (GSTM3), GSTM3 (gene 2947); test: LTEA_HepaRG_GSTM3: Life Technologies and Expression Analysis (LTEA) Assay for Glutathione S-transferase M3 (GSTM3) using HepaRG (AID 2283501)
Procedure, shortened: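 Differentiated human HepaRG cells were exposed in duplicate for 48 h in serum-free induction medium, 8 points from 100 uM top in half-log steps, 0.5% DMSO. GSTM3 mRNA was measured by TaqMan qRT-PCR, normalized to ACTB, GAPDH and POLR2A; bidirectional fit versus DMSO.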

[3] = read-out: Heat shock 70 kDa protein 1 (HSPA1A), gene 3303; test: LTEA_HepaRG_HSPA1A: Life Technologies and Expression Analysis (LTEA) Assay for Heat shock 70 kDa protein 1 (HSPA1A) using HepaRG (AID 2283502)
Procedure, shortened: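 HepaRG, 48 h exposure, 8-pt half-log CRC from 100 uM in 0.5% DMSO, duplicates. Readout: TaqMan qRT-PCR of HSPA1A mRNA, housekeeping-normalized (ACTB/GAPDH/POLR2A). Bidirectional fit vs 0.5% DMSO baseline.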

[4] = read-out: Hypoxia-inducible factor 1-alpha (Homo sapiens) (UniProt Q16665); test: LTEA_HepaRG_HIF1A: Life Technologies and Expression Analysis (LTEA) Assay for Hypoxia-inducible factor 1 (HIF1A) Trancription factor using HepaRG (AID 2283503)
Procedure, shortened: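 Gain- or loss-of-signal HIF1A mRNA changes are fitted against a DMSO baseline. HepaRG cultures receive eight concentrations, highest 100 uM, for 48 h in serum-free induction medium with 0.5% DMSO.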

[5] = read-out: 3-Hydroxy-3-Methylglutaryl-CoA Synthase 2 (HMGCS2), HMGCS2 (gene 3158); test: LTEA_HepaRG_HMGCS2: Life Technologies and Expression Analysis (LTEA) Assay for 3-Hydroxy-3-Methylglutaryl-CoA Synthase 2 (HMGCS2) using HepaRG (AID 2283504)
Procedure, shortened: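 Human HepaRG cells in serum-free induction medium were exposed in duplicate for 48 h to 8-point half-log series from 100 uM top in 0.5% DMSO. HMGCS2 mRNA measured by TaqMan qRT-PCR, normalised to ACTB, GAPDH, POLR2A; bidirectional fit versus DMSO.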

HGF (gene 3082) = test: LTEA_HepaRG_HGF: Life Technologies and Expression Analysis (LTEA) Assay for Hepatocyte Growth Facto (HGF) using HepaRG (AID 2283505)
Procedure, shortened: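 Differentiated HepaRG cells in serum-free induction medium exposed 48 h in duplicate, 8 half-log concentrations from 100 uM in 0.5% DMSO. HGF mRNA by qRT-PCR, normalised to ACTB, GAPDH, POLR2A; bidirectional fitting.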

[6] = read-out: Insulin Like Growth Factor 1 (IGF1), IGF1 (gene 3479); test: LTEA_HepaRG_IGF1: Life Technologies and Expression Analysis (LTEA) Assay for Insulin Like Growth Factor 1 (IGF1) using HepaRG (AID 2283506)
Procedure, shortened: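 qRT-PCR readout of IGF1 mRNA, normalized to three housekeeping genes, after 48 h chemical exposure of HepaRG cells. Concentrations: 8-point half-log series, top 100 uM, 0.5% DMSO vehicle. Gain or loss fitted against DMSO baseline.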

[7] = read-out: Intercellular Adhesion Molecule 1 (ICAM1), ICAM1 (gene 3383); test: LTEA_HepaRG_ICAM1: Life Technologies and Expression Analysis (LTEA) Assay for Intercellular Adhesion Molecule 1 (ICAM1) using HepaRG (AID 2283507)
Procedure, shortened: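 Differentiated human HepaRG cells in serum-free induction medium exposed 48 h in duplicate to 8 half-log concentrations (top 100 uM, 0.5% DMSO). ICAM1 mRNA quantified by TaqMan qRT-PCR, normalized to ACTB, GAPDH and POLR2A; bidirectional fitting versus DMSO.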

[8] = read-out: Insulin-like growth factor-binding protein 1 (IGFBP1), IGFBP1 (gene 3484); test: LTEA_HepaRG_IGFBP1: Life Technologies and Expression Analysis (LTEA) Assay for Insulin-like growth factor-binding protein 1 (IGFBP1) using HepaRG (AID 2283508)
Procedure, shortened: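 HepaRG cells, plated 48 h then switched to serum-free induction medium, exposed in duplicate for 48 h to 8-point half-log series from 100 uM in 0.5% DMSO. mRNA measured by qRT-PCR, normalized to ACTB/GAPDH/POLR2A; bidirectional fit versus DMSO.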

[9] = read-out: Interleukin 6 (IL6), IL6 (gene 3569); test: LTEA_HepaRG_IL6: Life Technologies and Expression Analysis (LTEA) Assay for Interleukin 6 (IL6) using HepaRG (AID 2283509)
Procedure, shortened: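 qRT-PCR read-out of IL6 transcript, normalized to three housekeeping genes, after 48 h chemical exposure of HepaRG cells; 8-point half-log series, top 100 uM, 0.5% DMSO vehicle. Bidirectional curve fitting against DMSO baseline.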

[10] = read-out: Interleukin 6 Receptor (IL6R), IL6R (gene 3570); test: LTEA_HepaRG_IL6R: Life Technologies and Expression Analysis (LTEA) Assay for Interleukin 6 Receptor (IL6R) using HepaRG (AID 2283510)
Procedure, shortened: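 HepaRG, 48 h exposure, 8-pt half-log series, top 100 uM, 0.5% DMSO vehicle, duplicates. Read-out: TaqMan qRT-PCR of IL6R transcript, housekeeping-gene normalized. Gain or loss fitted relative to DMSO baseline.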

[11] = read-out: Potassium channel subfamily K member 1 (KCNK1), KCNK1 (gene 3775); test: LTEA_HepaRG_KCNK1: Life Technologies and Expression Analysis (LTEA) Assay for Potassium channel subfamily K member 1 (KCNK1) using HepaRG (AID 2283511)
Procedure, shortened: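 HepaRG, 48 h exposure, 8-pt half-log series top 100 uM, 0.5% DMSO vehicle, duplicates. Readout: KCNK1 transcript by qRT-PCR (Fluidigm array), housekeeping-normalized; bidirectional curve fit relative to DMSO baseline.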

[12] = read-out: Keratin 19 (KRT19), KRT19 (gene 3880); test: LTEA_HepaRG_KRT19: Life Technologies and Expression Analysis (LTEA) Assay for Keratin 19 (KRT19) using HepaRG (AID 2283512)
Procedure, shortened: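 Differentiated HepaRG cells in serum-free induction medium, exposed 48 h in duplicate to 8 half-log concentrations up to 100 uM in 0.5% DMSO. KRT19 mRNA by qRT-PCR, normalized to ACTB, GAPDH, POLR2A; bidirectional fit vs DMSO.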

[13] = read-out: JUN Transcription Factor, JUN (gene 3725); test: LTEA_HepaRG_JUN: Life Technologies and Expression Analysis (LTEA) Assay for JUN Transcription Factor using HepaRG (AID 2283513)
Procedure, shortened: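 HepaRG, 48 h exposure, 8-pt half-log series top 100 uM, 0.5% DMSO, duplicate. JUN mRNA by qRT-PCR (Fluidigm), housekeeping-normalized (ACTB/GAPDH/POLR2A); bidirectional curve fit vs DMSO baseline.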

[14] = read-out: Lipase C (LIPC), LIPC (gene 3990); test: LTEA_HepaRG_LIPC: Life Technologies and Expression Analysis (LTEA) Assay for Lipase C (LIPC) using HepaRG (AID 2283514)
Procedure, shortened: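 HepaRG, 48 h exposure, 8-pt half-log series from 100 uM in 0.5% DMSO, duplicates. Readout: LIPC mRNA by Fluidigm qRT-PCR, housekeeping-normalized (ACTB/GAPDH/POLR2A). Gain or loss fitted bidirectionally against DMSO baseline.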

[15] = read-out: Lipoprotein lipase (LPL), LPL (gene 4023); test: LTEA_HepaRG_LPL: Life Technologies and Expression Analysis (LTEA) Assay for Lipoprotein lipase (LPL) using HepaRG (AID 2283515)
Procedure, shortened: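 HepaRG, 48 h exposure, 8-pt half-log dilutions from 100 uM, 0.5% DMSO vehicle, duplicates; qRT-PCR (Fluidigm array) of LPL mRNA vs housekeeping genes; bidirectional curve fit relative to DMSO baseline.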

[16] = read-out: MicroRNA 122 (MIR122), gene 406906; test: LTEA_HepaRG_MIR122: Life Technologies and Expression Analysis (LTEA) Assay for MicroRNA 122 (MIR122) using HepaRG (AID 2283516); also: the transcript read is the microRNA miR-122
Procedure, shortened: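 qRT-PCR read-out (TaqMan, Fluidigm array), normalized to three housekeeping genes; HepaRG cells dosed 48 h at 8 concentrations up to 100 uM in 0.5% DMSO, duplicate; gain or loss fitted against DMSO baseline.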

[17] = read-out: matrix metalloproteinase-10 (MMP10), MMP10 (gene 4319); test: LTEA_HepaRG_MMP10: Life Technologies and Expression Analysis (LTEA) Assay for matrix metalloproteinase-10 (MMP10) using HepaRG (AID 2283517)
Procedure, shortened: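 Transcript levels come from Fluidigm qRT-PCR normalized to three housekeeping genes, with curves fitted bidirectionally against 0.5% DMSO. Human HepaRG cells were dosed for 48 hours at concentrations up to 100 uM.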

MYC, MYC (gene 4609) = test: LTEA_HepaRG_MYC: Life Technologies and Expression Analysis (LTEA) Assay for MYC using HepaRG (AID 2283518)
Procedure, shortened: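 Differentiated HepaRG cells exposed 48 h in serum-free induction medium to 8 concentrations (top 100 uM, half-log steps; 0.5% DMSO), duplicate. MYC mRNA measured by Fluidigm qRT-PCR, normalized to ACTB, GAPDH, POLR2A; bidirectional fit versus DMSO.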

[18] = read-out: matrix metalloproteinase-3 (MMP3), MMP3 (gene 4314); test: LTEA_HepaRG_MMP3: Life Technologies and Expression Analysis (LTEA) Assay for matrix metalloproteinase-3 (MMP3) using HepaRG (AID 2283519)
Procedure, shortened: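 qRT-PCR read-out of MMP3 mRNA (normalised to three housekeeping genes) in HepaRG liver cells after 48 h chemical exposure; 8-point half-log series, top 100 uM, 0.5% DMSO vehicle. Bidirectional curve fitting against DMSO baseline.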

Measured: AC50

Sequence of Hypoxia-inducible factor 1-alpha (Homo sapiens) (Q16665 whole entry, looked up): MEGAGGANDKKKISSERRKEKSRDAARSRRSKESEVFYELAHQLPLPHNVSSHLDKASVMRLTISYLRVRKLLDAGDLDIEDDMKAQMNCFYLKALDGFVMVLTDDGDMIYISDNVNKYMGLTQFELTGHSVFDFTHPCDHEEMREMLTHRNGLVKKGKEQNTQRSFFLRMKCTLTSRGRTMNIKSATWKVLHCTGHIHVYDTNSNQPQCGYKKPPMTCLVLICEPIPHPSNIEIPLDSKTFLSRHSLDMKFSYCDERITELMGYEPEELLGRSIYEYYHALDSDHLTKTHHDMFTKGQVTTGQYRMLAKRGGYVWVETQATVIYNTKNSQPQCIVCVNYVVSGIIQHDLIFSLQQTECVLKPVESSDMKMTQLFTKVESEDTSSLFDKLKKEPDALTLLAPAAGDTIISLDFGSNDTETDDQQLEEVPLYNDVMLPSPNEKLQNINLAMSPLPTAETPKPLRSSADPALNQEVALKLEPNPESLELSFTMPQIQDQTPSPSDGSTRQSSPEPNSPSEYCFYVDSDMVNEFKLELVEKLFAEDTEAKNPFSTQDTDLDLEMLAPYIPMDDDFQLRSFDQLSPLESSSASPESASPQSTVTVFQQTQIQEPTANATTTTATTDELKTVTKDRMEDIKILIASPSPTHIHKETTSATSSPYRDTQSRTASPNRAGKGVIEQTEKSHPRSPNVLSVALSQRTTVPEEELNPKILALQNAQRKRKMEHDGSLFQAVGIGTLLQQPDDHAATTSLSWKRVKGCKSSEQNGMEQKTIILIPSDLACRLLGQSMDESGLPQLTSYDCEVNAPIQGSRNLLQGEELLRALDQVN

O=c1n(Cl)c(=O)n(Cl)c(=O)n1Cl
inactive: [1] | [2] | [3] | [4] | [5] | HGF (gene 3082) | [6] | [7] | [8] | [9] | [10] | [11] | [12] | [13] | [14] | [15] | [16] | [17] | MYC, MYC (gene 4609) | [18]

COP(=S)(OC)SCn1nnc2ccccc2c1=O
inactive: [1] | [2] | [3] | [4] | [5] | HGF (gene 3082) | [6] | [7] | [8] | [9] | [10] | [11] | [12] | [13] | [14] | [15] | [16] | [17] | MYC, MYC (gene 4609) | [18]

CCOC(=O)C(C)OC(=O)c1cc(Oc2ccc(C(F)(F)F)cc2Cl)ccc1[N+](=O)[O-] (configuration not stated)
active: [5] 1.38 µM | [6] 21 µM | [9] 9.92 µM | [12] 13.3 µM
inactive: [1] | [2] | [3] | [4] | HGF (gene 3082) | [7] | [8] | [10] | [11] | [13] | [14] | [15] | [16] | [17] | MYC, MYC (gene 4609)

Nc1cnn(-c2ccccc2)c(=O)c1Cl
inactive: [1] | [2] | [3] | [4] | [5] | [6] | [7] | [8] | [9] | [10] | [11] | [12] | [13] | [14] | [15] | [16] | [17] | MYC, MYC (gene 4609) | [18]

CCNP(=S)(OC)O/C(C)=C/C(=O)OC(C)C (configuration not stated)
active: [1] 9.92 µM | [5] 25.8 µM | [6] 50 µM | [12] 50 µM | [15] 50 µM | [18] 50 µM
inactive: [2] | [3] | [4] | [7] | [8] | [9] | [10] | [11] | [13] | [14] | [16] | [17] | MYC, MYC (gene 4609)

CCN(CC)c1nc(C)cc(OP(=S)(OC)OC)n1
inactive: [1] | [2] | [3] | [4] | [5] | HGF (gene 3082) | [6] | [7] | [8] | [9] | [10] | [11] | [12] | [13] | [14] | [15] | [16] | [17] | MYC, MYC (gene 4609) | [18]

CNC(=O)Oc1cccc2ccccc12
inactive: [1] | [2] | [3] | [4] | [5] | HGF (gene 3082) | [6] | [7] | [8] | [9] | [10] | [11] | [12] | [13] | [14] | [15] | [16] | [17] | MYC, MYC (gene 4609) | [18]

CS(=O)(=O)c1ccc(C(=O)C2C(=O)CCCC2=O)c([N+](=O)[O-])c1
inactive: [1] | [2] | [3] | [4] | [5] | HGF (gene 3082) | [6] | [7] | [8] | [9] | [10] | [11] | [12] | [13] | [14] | [15] | [16] | [17] | MYC, MYC (gene 4609) | [18]

O=C(O)c1c(Cl)ccc2cc(Cl)cnc12
inactive: [1] | [2] | [3] | [4] | [5] | HGF (gene 3082) | [6] | [7] | [8] | [9] | [10] | [11] | [12] | [13] | [14] | [15] | [16] | [17] | MYC, MYC (gene 4609) | [18]
